From PubChem BioAssay AID504467 (National Center for Advancing Translational Sciences (NCATS), 2011)
The campaign covered roughly 330,000 compounds. About 7,700 (2.3%) were called active. Not shown: some 26% with an inconclusive outcome. The entries come from a sample that favours actives as a whole. Values without a mark were called inactive. Calls come from the whole dose curve; as a rule, active = well fitted inhibition curve with a large enough effect; inconclusive = small, poorly fitted or top-dose-only effect, or effect the other way; inactive = flat fitted curve, though single readings scatter.

assay: qHTS screen for small molecules that inhibit ELG1-dependent DNA repair in human embryonic kidney (HEK293T) cells expressing luciferase-tagged ELG1; settings: HEK293T ELG1-luciferase reporter, luminescence, 16 h, DNA damage induced by 5-fluorouridine; series mostly up to 46.1 µM; activity change, negative = inhibition: at the top concentration; note: nearly all actives have a fitted effect of over 55% in size
Outline: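 Reporter activity after DNA damage by 5-fluorouridine is monitored. Compound-treated cells incubate 16 hr at 37 °C, then ONE-Glo is added for 30 min before luminescence reading.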
% is set by controls: 0 for no effect and ±100 for the full control effect; potency is the fitted concentration of half-maximal effect.

Structure (SMILES)	Potency	activity change, negative = inhibition
CN1CCN(CCC(=O)N/N=C/C=C2\N(C)c3ccccc3C2(C)C)CC1		10.6%
Cc1ccc(C)c(S(=O)(=O)N2CCN(CC(=O)Nc3ccc([N+](=O)[O-])cc3)CC2)c1	14.6 µM (active)	
Cc1ccc(C(=O)Nc2ncccc2C)cc1S(=O)(=O)N1CCOCC1		17.9%
C[C@H]1CN([C@@H](C)CO)C(=O)Cc2cc(NC(=O)Cc3ccccc3)ccc2O[C@H]1CN(C)S(=O)(=O)c1cccs1		-24.8%
COC(=O)[C@@]12CCCN1[C@H](c1ccc(-c3ccc(F)cc3)c(OC)c1)[C@H]1C(=O)N(C)C(=O)[C@H]12		-0.867%
Cc1cc(NC(=O)CSc2nnc(-c3ccco3)n2N)no1		14.5%
N#CC1=C(SCc2ccccc2)NC(=O)C(C#N)C12CCCC2 (stereo not given)	14.6 µM (active)	
C[C@H](CO)N1C[C@H](C)[C@@H](CN(C)S(=O)(=O)c2ccc(F)cc2)Oc2c(NC(=O)Nc3ccccc3)cccc2C1=O		-18.3%
O=Cc1c(Nc2ccccc2Cl)nc2ccccn2c1=O		16%
O=C(N[C@H]1C/C=C\C(c2ccc(F)cc2)N(Cc2ccccc2)C(=O)C1)OCC1c2ccccc2-c2ccccc21 (stereo not given in full)		-10.5%
N#C/C(=C\c1cccnc1)C(=O)Nc1ccc(SC(F)F)cc1		19.2%
CC1=Nn2c(nnc2-c2ccccc2)SC1		8.64%
COc1ccc(S(=O)(=O)Nc2cccc3c2O[C@H](CN(C)S(=O)(=O)c2ccc(OC)cc2)[C@@H](C)CN([C@H](C)CO)C3=O)cc1		-17.5%
COc1ccc(-c2cc(C(=O)NCCCN3CCCC3=O)c3ccccc3n2)cc1OC	20.6 µM (active)	
NC(=O)c1ccc(NC(=O)COC(=O)c2c3c(nc4ccccc24)/C(=C\c2ccc4c(c2)OCO4)CCC3)cc1	20.6 µM (active)	
Cc1ccc(C(=O)OCC(=O)N2CCCCCC2)cc1S(=O)(=O)N1CCOCC1		6.02%
CC(=O)N1c2ccc(S(=O)(=O)N3CCC(C(=O)N4CCN(c5ccccc5)CC4)CC3)cc2CC1C (stereo not given)		-10.6%
CC(C)CC1NC(=O)c2cc(Cl)ccc2-n2c1nc1ccccc1c2=O (stereo not given)		8.05%
COc1ccc(C(=O)Nc2ccc3nc(N4CCCCC4)cc(C)c3c2)cc1OC	23.1 µM (active)	
Cc1ccc(C)c(S(=O)(=O)N2CCN(c3ncnc4sccc34)CC2)c1	1.83 µM (active)	
O=C(CC(O)(C(F)(F)F)C(F)(F)F)Nc1ccc(Cl)c(Cl)c1	4.11 µM (active)	
Cn1cc(CCC(=O)NC2CC2)c2ccccc21		-3.64%
C=CC[C@H](CC(=O)NCCO)C(=O)N[C@@H](COC(=O)[C@@H](CC=C)Cc1ccc(F)cc1)Cc1c[nH]c2ccccc12		-27.5%
Cc1ccc(NC(=O)C2CCN(S(=O)(=O)c3ccc4c(c3)NC(=O)CO4)CC2)cc1C		-9.24%

Structure (SMILES)	Potency	activity change, negative = inhibition
Cc1c(NC(=O)CSc2nnc(-c3cccnc3)n2N)c(=O)n(-c2ccccc2)n1C		8.36%
Cc1ccc(NS(=O)(=O)c2ccc3c(c2)n(C)c(=O)c(=O)n3C)c(C)c1		-5.16%
COc1ccc(C(=O)CC(=O)C(=O)Nc2cc([N+](=O)[O-])ccc2OC)cc1		22.3%
COc1ccc(-n2c(SCC(=O)Nc3sc4c(c3C#N)CCCC4)nnc2-c2ccc(O)cc2)cc1	18.4 µM (active)	
COc1ccc(NC(=O)CN(C)C(=O)c2cc(-c3ccc(C)o3)nc3ccccc23)cc1	20.6 µM (active)	
CC(Cc1cccs1)N(Cc1ccc(Cl)cc1)C(=O)c1ccncc1 (stereo not given)		-6.31%
COc1ccccc1NS(=O)(=O)c1ccc(C)c(C(=O)NNC(=O)c2csc(N3CCOCC3)n2)c1		4.5%
Cc1cccc(N(C(=O)c2sc(C)nc2C)C(C(=O)NCC2CCCO2)c2ccccc2)c1 (stereo not given)		-6.84%
CCN(C(=O)CSc1nc2ccccc2n1CC)C1CCS(=O)(=O)C1 (stereo not given)		5.4%
COc1ccccc1N1CCN(C(=O)C2Cc3ccccc3CN2C(=O)c2ccco2)CC1 (stereo not given)		8.8%
CN(CC(=O)Nc1ccc(Cl)cc1)CC(=O)Nc1cccc2ccccc12		1.03%
CCOc1ccc(N=Cc2c(O)n(-c3cccc(C)n3)c(=O)c3ccccc23)cc1		-23.9%
Cc1[nH]c2ccccc2c1C(=O)C(C)Sc1nnc(C2CC2)o1 (stereo not given)		8.65%
CCn1c2ccc(F)cc2c2nnc(SCCN3CCOCC3)nc21		-3.22%
COc1cc(C(=O)N[C@@H](C)C(=O)NCc2ccco2)cc(OC)c1OC		9.98%
CCCCn1c(N)c(N(CCOC)C(=O)c2oc3ccc(OC)cc3c2C)c(=O)[nH]c1=O		12.6%
CCc1nnc(NC(=O)C2CCN(C(=O)c3ccccc3C)CC2)s1		-0.619%
COc1ccc(CNC(=O)COC(=O)C(CCSC)N2C(=O)c3ccccc3C2=O)cc1 (stereo not given)		0%
O=[N+]([O-])c1cc(Cl)cc(/C=N/NC(=S)Nc2cc(S(=O)(=O)N3CCOCC3)ccc2Cl)c1O	20.6 µM (active)	
COc1ccccc1CC(=O)NCCc1c[nH]c2ccccc12		-6%
COc1ccc(C(CNC(=O)COc2ccc([N+](=O)[O-])cc2)N2CCCCC2)cc1 (stereo not given)		18.2%
CCN(Cc1ccccc1)C(=O)Cc1ccc(OC)c(S(=O)(=O)N2CCOCC2)c1		-2.15%
CCN(CC(=O)Nc1cc(Cl)ccc1C)C(=O)CSCc1ccccc1	inactive	
Cc1cc(=O)oc2c3c(cc(OCC(=O)N[C@H](C(=O)O)c4ccccc4)c12)OC(C)(C)CC3		-12.2%

Structure (SMILES)	Potency	activity change, negative = inhibition
c1csc(CN2CCN(Cc3cccs3)C2c2cccs2)c1		12.2%
COc1ccc(C(=O)N2CCc3cc(OC)c(OC)cc3C2c2cccc([N+](=O)[O-])c2)cc1 (stereo not given)		-3.07%
CN(CC(=O)Nc1ccc(F)c(F)c1F)C(=O)Cn1cnc2c1c(=O)n(C)c(=O)n2C		13%
O=C(COc1ccc([N+](=O)[O-])cc1Cl)Nc1ccc2[nH]c(=O)[nH]c2c1		-1.89%
O=C(NCc1ccccc1)c1ccc(S(=O)(=O)Nc2cccc(C(F)(F)F)c2)cc1	13 µM (active)	
Cc1cc2oc(=O)cc(CN3CCN(Cc4ccccc4)CC3)c2cc1C		-0.0674%
N#Cc1cccc(NC(=O)C2CCCN(C(=O)c3ccc(Cl)cc3)C2)c1 (stereo not given)		-29.3%
COc1ccc(C2=NS(=O)(=O)N(C)C(C(=O)N(C)Cc3ccccc3)=C2)cc1		-10.3%
COc1cc(Cl)c(C)cc1NC(=O)CSc1nnc(CN2CCCC2)o1		-3.12%
O=c1[nH]c(N2CCN(Cc3ccc4c(c3)OCO4)CC2)nc2c1CCCC2		8.53%
COc1ccc(-c2nc(N)ncc2-c2ccc(Cl)cc2)c(O)c1		-24.7%
Cc1ccc(OCC(=O)N/N=C\c2ccco2)c(C)c1		20.9%
COc1ccc(S(=O)(=O)N2CN(CCc3ccc(OC)c(OC)c3)c3nc4ccccc4nc32)cc1		-17.5%
CN(C)C(=O)CCc1ccc2c3c([nH]c2c1)[C@]1(CCc2ccccc2)[C@@H](C(=O)N2CCCCC2)C[C@H](CC(=O)NCCC2=CCCCC2)C(=O)N1CC3		-29.9%
CCOc1ccc(N(CC)S(=O)(=O)c2cccc3nsnc23)cc1		-15.1%
CCN(CC)S(=O)(=O)c1ccc(N(C)Cc2cccc(OC)c2OC)nc1	13 µM (active)	
CC(=O)NCc1ccc(-c2csc(NC(=O)CCCc3nc4ccccc4c(=O)[nH]3)n2)cc1		-16.2%
COc1ccccc1NC(=O)Nc1nc(CC(=O)Nc2ccccc2F)cs1		-29.7%
O=C(CN1CCN(S(=O)(=O)/C=C/c2ccccc2)CC1)Nc1ccc(N2CCOCC2)cc1		12.1%
NS(=O)(=O)c1ccc(NC(=O)COC(=O)c2c3c(nc4ccccc24)/C(=C\c2ccc4c(c2)OCO4)CCC3)cc1	20.6 µM (active)	
CCOC(=O)CN(Cc1ccc(OC)c(OC)c1)S(=O)(=O)c1ccc(OC)cc1		3.12%
CCN(CC)C(=O)c1sc(NC(=O)c2ccco2)c(C#N)c1C		3.83%
Clc1cccc(-c2nc3nc4ccccc4nc3n2Cc2ccco2)c1		-13.2%
C/C=C/C(=O)Nc1ccc(N2CCN(c3ccc(C(F)(F)F)cn3)CC2)nc1		-9.39%

Structure (SMILES)	Potency	activity change, negative = inhibition
CCCS(=O)(=O)N1CCCC(C(=O)N2CCN(c3ccccc3)CC2)C1 (stereo not given)		1.94%
Cc1ccc(C(=O)NCCNC(=O)c2cnccn2)cc1		-0.272%
O=C(CCC(=O)c1cccs1)NCc1ccccc1		5.13%
CC(NC(=O)COC(=O)CCC(=O)c1ccc(Cl)cc1)c1ccccc1 (stereo not given)		2.29%
Nc1nnc(SCC(=O)Nc2ccc3nc(SCC(=O)Nc4ccccc4)sc3c2)s1	1.84 µM (active)	
O=C(Nc1ccc(F)cc1)N1CCCC(c2nc3c(nnn3Cc3ccccc3Cl)c(=O)[nH]2)C1 (stereo not given)		-26.2%
CCN(C(=O)COC(=O)CCOc1cccc(C)c1)c1c(N)n(Cc2ccccc2)c(=O)[nH]c1=O		2.9%
CCCCNC(=O)N(O)C1N(/N=C/c2ccccc2O)C(=S)SC1(C)C (stereo not given)		-3.57%
COc1ccccc1N1CCN(S(=O)(=O)CCNC(=O)c2ccc(OC(C)C)cc2)CC1	13 µM (active)	
Cn1c(-c2sccc2OCc2cccc(C(F)(F)F)c2)n[nH]c1=S	23.1 µM (active)	
COc1ccc(OC)c(C(=O)c2ccc(Cl)cc2)c1		0%
COc1cc(N)c(Cl)cc1C(=O)OCC(=O)c1ccc2c(c1)NC(=O)CO2	3.66 µM (active)	
CC1CCC(NC(=O)CN(C)S(=O)(=O)c2ccc3c(c2)c(=O)n(C)c(=O)n3C)CC1 (stereo not given)		2.58%
COc1cccc(CNc2nc(C(F)(F)F)nc3ccccc23)c1	13 µM (active)	
CCOc1cccc(NC(=O)C2CCCN(S(=O)(=O)c3ccc(OC)cc3)C2)c1 (stereo not given)	23.1 µM (active)	
CCc1cccc(C)c1N1C(=O)CN(Cc2ccccc2)C1=S		-0.783%
COc1cccc(C(=O)Nc2nnc(S(=O)(=O)N3CCCCC3)s2)c1		-4.91%
CCOc1ccccc1NC(=O)C1CCC(CNc2c(N3CCOCC3)c(=O)c2=O)CC1 (stereo not given)		0.0516%
Cc1c(Cl)c([N+](=O)[O-])nn1Cc1ccc(C(=O)N/N=C\c2cc(Cl)ccc2O)o1	5.17 µM (active)	
CCCCn1nc(C(=O)OCC(=O)Nc2sccc2C(N)=O)c2ccccc2c1=O		10.7%
COc1ccc(CCN2CNc3c(c(=O)n(C)c(=O)n3C)C2)cc1OC		-11%
Cc1cccc(NC(=O)c2ccc(S(=O)(=O)N(C)c3ccccc3)cc2)n1	23.1 µM (active)	
CC(=O)NC12CC3CC(C1)CC(C(=O)N1CCN(S(=O)(=O)c4cccs4)CC1)(C3)C2		-2.67%
